12-hLO inh = blocks human 12-lipoxygenase activity; 150,000 tested, 0.12% active; P18054; Potency, µM (titrated, usually from 57.1 µM), hits mostly inhibitors; purified 12-hLO, xylenol orange hydroperoxide absorbance; further: nearly all actives have a fitted effect of over 55% in size
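150 nM 12hLO, 25 mM Hepes pH 7.0 + 0.01% Triton X-100; cpd preinc 15 min RT; 40 uM arachidonic acid, 30 min RT; Fe-XO 30 min; A573/A405 ratio as read-out.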
PNC assembly inh = perinucleolar compartment assembly inhibition | PC3M PTB-GFP, PNC prevalence imaging, 16 h; active compounds read low | activity change (PNC), negative = inhibition, % at 10 µM | 140,000 tested, 3.1% active | AID 2417;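 active means readout at or below -70, meaning at least 70% loss of cells showing the perinucleolar compartment, a nuclear body marking cancer cells; inconclusive means readout between -30 and a set limit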
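Compounds are pinned in duplicate onto adhered PC3M cells stably expressing GFP-tagged PTB and incubated 16 h at 37 C. Cells are then fixed, nuclei stained with Hoechst, and PNC-positive cells counted.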
IMPase cell inh = IMPase inhibition in cells. P97697. 120,000 tested, under 10 active. CHO-M1 cells, IP1 accumulation, HTRF TR-FRET ratio. inhibition (IP1 accumulation), % at 46.1 µM; active means well fitted curve in the direction sought with a large enough effect in the signal ratio, not every such curve was filed as active; inconclusive means small, poorly fitted or top-dose-only effect, or a change in a side signal; inactive means no such curve, though single readings can be large or run the other way; the % refers to the signal ratio;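 further: cells stimulated with carbachol in lithium chloride buffer; higher means more IMPase inhibition seen as more IP1 and lower FRET ratio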
Target sequence (P97697 whole entry, looked up): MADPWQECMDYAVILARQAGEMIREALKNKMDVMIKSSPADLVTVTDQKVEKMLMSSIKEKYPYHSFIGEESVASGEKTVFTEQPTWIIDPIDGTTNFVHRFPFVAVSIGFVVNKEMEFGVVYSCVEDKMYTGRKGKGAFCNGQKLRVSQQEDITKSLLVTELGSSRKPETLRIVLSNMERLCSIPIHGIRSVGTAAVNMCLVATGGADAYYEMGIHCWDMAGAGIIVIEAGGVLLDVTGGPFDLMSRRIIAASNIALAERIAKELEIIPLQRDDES
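Seeded CHO-M1 cells were dosed with compound at up to 46 uM, stimulated with carbachol for 30 min, then lysed in IP-One detection reagents. Higher IP1 lowers the TR-FRET signal.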
IMPase Li inh = cell-permeable IMPase inhibitors with lithium potentiation | CHO-M1 cells, IP1 TR-FRET (IP-One), carbachol + lithium | Potency, µM (titrated, usually from 59.4 µM), most hits filed as inhibitors | 210,000 tested, 0.35% active;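 further: IP1 builds up when IMPase is blocked and the TR-FRET signal falls; nearly all actives have a fitted effect of over 50% in size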
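Steps: plate 2000 CHO-M1 cells per well and culture 16–30 h; add compound and lithium; incubate 30 min, 37C; add d2-IP1 tracer and Eu cryptate anti-IP1 antibody in lysis buffer; read after 10 min at room temperature.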
15-hLO-2 inh = blocks human 15-lipoxygenase 2 activity. AID 881. 110,000 tested, 0.56% active. purified 15hLO-2, xylenol orange hydroperoxide absorbance. Potency, µM (highest dose often 57.1 µM), usual class: inhibitors. O15296; further: nearly all actives have a fitted effect of over 60% in size
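Enzyme 50 nM, AA 45 uM, 25 mM Hepes pH 7.5 + 0.01% Triton X-100; cpd preinc 15 min RT, rxn 90 min RT; stop/detect with 200 uM XO + 300 uM Fe(II) in 50 mM H2SO4, 30 min; A573/A405.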
Hits are given with their value; . = inactive; ? = inconclusive; / = not tested or not shown; [ ] = dose if it differs, or a comment. The entries come from a sample that favours hits as a whole. Unless noted, the call rests on the fitted dose curve; in most records, active means well fitted curve in the direction sought with a large enough effect; inconclusive means small, poorly fitted or top-dose-only effect, or another doubt; inactive means no such curve, though single readings can be large; an effect the other way counts as inactive or inconclusive.

SMILES	12-hLO inh	PNC assembly inh	IMPase cell inh	IMPase Li inh	15-hLO-2 inh
CNC(=O)[C@H]1O[C@H](n2cnc3c(NCc4cccc(I)c4)ncnc32)[C@@H](O)[C@@H]1O	.	/	.	.	.
CSCCC(NC(=O)c1ccc(Cl)cc1)C(=O)O (stereo not given)	/	/	/	.	/
CN(C)CC[C@H](c1ccc(Br)cc1)c1ccccn1	.	/	.	.	.
O=C(Oc1ccccc1)N1CCC[C@@]2(CCN(c3ncccn3)C2)C1	.	/	/	.	.
Cc1cc2sc(C)[n+](CCCOS(=O)(=O)O)c2cc1C	.[11.4 µM]	/	/	.	.[11.4 µM]
COC(=O)C(Cc1ccccc1)NC(=O)C(CC(C)C)NC(=O)OC(C)(C)C (stereo not given)	.	-112	/	.	/
Cn1cccc1C(=O)C(=O)Nc1cc(Cl)cc(Cl)c1	.	?	.	14µM	.
COc1ccccc1C(C)NCC(=O)Nc1ccccc1C(F)(F)F (stereo not given)	.	-116	/	.	/
Cc1nc(C)n(CC(O)COc2ccc(C(=O)c3ccccc3)cc2)n1 (stereo not given)	.	-95.0	.	.	.
C=CCOC(=O)C1=C(C)N=C2SCCC(=O)N2C1c1ccc(OC(=O)c2ccco2)cc1 (stereo not given)	.	-126.9	.	.	.
COC(=O)[C@@]1(Cc2ccc(F)cc2)[C@@H]2[C@@H](CC(=O)[C@H]2CC(=O)C(=O)N(C)C)CN1C(=O)c1ccccc1	.	.	/	.	.
O=C(OC(C(=O)NC1CCCC1)c1cccnc1)C1=Cc2ccccc2OC1 (stereo not given)	.	.	.	.	.
Cc1ccc(C)c(N2CCN(C(=O)c3ccccc3Br)CC2)c1	.	-80	.	.	.
CCC(c1ccc(O)cc1)C(CC)c1ccc(O)cc1 (stereo not given)	.	/	/	.	?
COCC(C)n1c(SCC(=O)NNC(=O)c2ccc(F)cc2)nc2ccccc2c1=O (stereo not given)	.	-94	.	.	/
CCOC(=O)c1c(NC(=O)COC)sc2c1CCCC2	.	-84	.	.	.
CC(C)(C)OC(=O)N1CC=C2C(C#N)=C(N)C(C#N)(C#N)C(c3cccs3)C2C1 (stereo not given)	.	.	.	.	?
O=C(c1cnccn1)N1CCC[C@@]2(CCN(Cc3cc(C(F)(F)F)cc(C(F)(F)F)c3)C2)C1	.	/	/	.	.
CCOC(=O)c1c(NC(=O)CSc2nnc(CNc3ccc(Cl)cc3)o2)sc(C)c1C	.	-107.2	.	.	/
CCCCOc1ccccc1NC(=O)Cn1c(-c2nonc2N)nc2ccccc21	.	-95	.	.	.[2.29 µM]
O=C(O)c1ccc(S(=O)(=O)N=Nc2c(O)[nH]c3ccccc23)cc1	.[11.4 µM]	/	/	.	.[11.4 µM]
CCOc1ccccc1NC(=O)CCN1CCN(S(=O)(=O)c2ccc(Br)cc2)CC1	.	-107.4	.	.	.
COc1ccc(-n2c(-c3ccccc3)nc(=S)c3c2CCCC3)cc1	.	.	.	.	.
Cc1ccc(C=Nc2ccccc2C(N)=O)o1	.	-93	/	.	/
COC(=O)[C@H]1O[C@@H](c2cc(OC)c(C)c(OC)c2O)[C@H](C)[C@@H](O)[C@H]1C	/	/	/	.	/
SMILES	12-hLO inh	PNC assembly inh	IMPase cell inh	IMPase Li inh	15-hLO-2 inh
Cc1ccc2nc(C(Cl)(Cl)Cl)nc(N/N=C/c3ccncc3)c2c1	/	/	/	.	/
Clc1ccc(CNc2ccc3nnc(-c4ccccc4)n3n2)cc1	.	.	/	.	/
O=C(O)c1cc2c(cc1S(=O)(=O)O)[C@H]1[C@@H]([C@H]3[C@H]2[C@@]2(Cl)C(Cl)=C(Cl)[C@]3(Cl)C2(Cl)Cl)[C@]2(Cl)C(Cl)=C(Cl)[C@@]1(Cl)C2(Cl)Cl	?	/	/	/	.[11.4 µM]
O=C(NCCc1ccc(Cl)cc1)c1nnc(Cc2ccc(F)cc2)o1	/	/	.	/	/
CCCSc1nc(C)c(-c2csc(C(C#N)=C3CCCC3)n2)cc1C#N	.	?	?	.	10µM
Cn1c(SC/C=C/c2ccccc2)nnc1-c1ccco1	.	-100	.	.	/
CC(C)OC(=O)CSc1nnc(-c2cnccn2)n1C	.	-91	.	.	/
CCN1CCN(CCCN(Cc2ccco2)C(=S)Nc2ccc(Cl)c(C)c2)CC1	/	/	/	.	/
O=c1[nH][nH]c(=S)c(=O)[nH]1	.[11.4 µM]	/	/	.	.[11.4 µM]
O=C(N/N=C/c1cn(-c2ccccc2)nc1-c1cc2ccccc2o1)c1cccnc1	.	-106	/	.	/
COCCn1c(=O)c(CCc2ccccc2)nc2cnc(Nc3ccccc3)nc21	/	/	/	.	.
CCOc1ccccc1NC(=S)NC(=O)CCCOc1ccc(Cl)cc1Cl	?	.	.	.	16µM
O=C(COc1ccc2oc3c(c2c1)CCCC3)Nc1cccc(Br)c1	/	/	.	/	/

Compound activity: PubChem BioAssay, National Center for Advancing Translational Sciences (NCATS)
